Measurements taken from PubChem BioAssay AID504834 (National Center for Advancing Translational Sciences (NCATS), 2011).
The whole screen tested about 320,000 compounds, of which about 22,000 (6.9%) were called active. Not shown: some 27% with an inconclusive outcome. What follows is part of a selection rich in actives, with near analogues and random picks from the rest. A number with no mark means an inactive call. Calls come from the whole dose curve; as a rule, active = well fitted inhibition curve with a large enough effect; inconclusive = small, poorly fitted or top-dose-only effect, or another doubt; inactive = no such curve, though single readings can be large or run the other way.

Assay: Primary qHTS for delayed death inhibitors of the malarial parasite plastid, 96 hour incubation
Conditions: P. falciparum luciferase reporter growth; series mostly up to 28.7 µM; activity change, negative = inhibition: at the top concentration
Summary of the method: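 P. falciparum expressing integrated firefly luciferase, in erythrocytes at 2% hematocrit, 0.05% parasitemia, incubated with compounds 96 h at 37 C, 5% CO2. Growth inhibition read as loss of luminescence; two-generation exposure targets delayed-death apicoplast inhibitors.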
% is set by controls: 0 for no effect and ±100 for the full control effect; potency is the fitted concentration of half-maximal effect.

| Compound | Potency | activity change, negative = inhibition |
| --- | --- | --- |
| Cc1cc(C)cc(OCC(=O)NC(C)c2ccccc2)c1 (stereo unspecified) | – | -4.04% |
| O=C(Nc1cccc(S(=O)(=O)NC2=NCCC2)c1)C1CCCCC1 | – | -0.475% |
| CCC(=O)c1ccc(OCC(=O)N(CC)CC2COc3ccccc3O2)cc1 (stereo unspecified) | – | -10.8% |
| NC1=NC[C@@H](Cc2ccc(O)cc2)N1CC1CCCCC1 | 2.33 µM (active) | – |
| COc1ccc(-c2cnc(SCCNC(=O)c3ccc4c(c3)OCO4)[nH]2)cc1 | – | -6.78% |
| COCCNC(=S)N(CCc1c(C)[nH]c2ccc(C)cc12)Cc1cccnc1 | 1.65 µM (active) | – |
| COc1ccc(CNC(=O)C2CCN(S(=O)(=O)c3ccc(SC)cc3)CC2)cc1 | – | 2.03% |
| CCC(=O)Nc1cccc(NC(=O)c2cccnc2)c1 | 13.1 µM (active) | – |
| COc1cccc(CNC(=O)c2nnn(CC(=O)Nc3cc(Cl)ccc3C)c2N)c1 | 3.7 µM (active) | – |
| Cc1ccc(C23CC4CC(CC(C(=O)NCC(=O)O)(C4)C2)C3)cc1 | – | -2.65% |
| CC1CCC2CCCCC2N1C(=O)c1cc([N+](=O)[O-])cc([N+](=O)[O-])c1 (stereo unspecified) | – | -2.82% |
| Cc1nc2c(C(=O)NCc3ccc4c(c3)OCO4)c[nH]n2c(=O)c1Cc1ccccc1F | – | 69.3% |
| O=C(N/N=C/c1cccc(Br)c1)c1ccc(N2CCCC2=O)cc1 | – | 11.4% |
| COc1ccc(S(=O)(=O)NCCc2cc3ccc(C)c(C)c3[nH]c2=O)cc1 | 8.28 µM (active) | – |
| CCOc1ccccc1NC(=O)Cc1cccs1 | – | 341% |
| C=CCc1ccccc1OCC(O)CN1CCN(CCO)CC1 (stereo unspecified) | – | -15.9% |
| CCOc1ccc(S(=O)(=O)NCCC(=O)N2CCCCCCC2)cc1 | – | -1.38% |
| CC(=O)c1ccc(NC(=O)c2cc(-c3cccs3)on2)cc1 | – | 263% |
| Cc1ccc(-n2cc(CN(C)Cc3nccn3C)c(-c3cccc(C)c3)n2)cc1 | 3.7 µM (active) | – |
| COCCN(C(=O)CC1CCCCC1)c1c(N)n(CC(C)C)c(=O)[nH]c1=O | – | -19.9% |
| Cn1nc(-c2ccccc2)c(CO)c1Sc1ccccc1 | – | 1.86% |
| Cc1ccc(OCC(=O)NC(C)c2ccccc2)cc1C (stereo unspecified) | 5.22 µM (active) | – |

| Compound | Potency | activity change, negative = inhibition |
| --- | --- | --- |
| COCC(=O)Nc1c(C(=O)N2CCCC2)oc2ccccc12 | – | -7.27% |
| COc1ccc(N(CCC(=O)NCCc2ccccc2)S(=O)(=O)c2ccc(C)cc2C)cc1 | – | 28% |
| O=C(CS(=O)(=O)c1ccccc1)Nc1ccc(S(=O)(=O)Nc2ccccn2)cc1 | – | 14.6% |
| COC(=O)c1c(C)oc(C)c1S(=O)(=O)Nc1ccc(C(C)C)cc1 | – | -25.7% |
| COc1ccc(C[C@H]2CN3C(=NC[C@H]3C)N2CCNC(=O)CCC2CCCCC2)cc1 | 6.57 µM (active) | – |
| Cc1ccc(CN(Cc2cccnc2)C(=S)Nc2cccc(Cl)c2C)cc1 | – | -17.2% |
| COc1ccc(N2CCN(C(=O)c3ccc(N4CCCCS4(=O)=O)cc3)CC2)cc1 | – | 108% |
| O=C(c1cc(COc2ccc(F)cc2F)on1)N1CCOCC1 | – | -3.11% |
| Cc1c(CN2CCC(n3nccc3NC(=O)CCc3ccccc3)CC2)cnn1C | – | -5.6% |
| COc1ccc(-n2c(=O)[nH]c3cc(C(=O)NCCc4ccc(OC)c(OC)c4)ccc3c2=O)c(OC)c1 | – | 184% |
| CCCCn1c(N)c(N(CC)C(=O)c2ccccc2C(F)(F)F)c(=O)[nH]c1=O | – | 14.2% |
| Cc1ccccc1OCCC(=O)OCC(=O)NCCc1ccc(S(N)(=O)=O)cc1 | – | -16.7% |
| C=CCNC(=O)COc1coc(CN2CCN(Cc3ccccc3)CC2)cc1=O | 13.1 µM (active) | – |
| COc1ccc(C(C)=O)cc1COc1ccc(Cl)c(C)c1 | – | 22.6% |
| COc1ccc(N2C(=O)NC(NS(=O)(=O)c3ccc(Cl)cc3)(C(F)(F)F)C2=O)cc1 (stereo unspecified) | – | -10.3% |
| CN(c1ccc(OCC(=O)O)cc1)S(=O)(=O)c1ccc2ccccc2c1 | – | -7.57% |
| COc1ccc(/C=N\NC(=O)c2sc(N)nc2C)cc1OC | – | 42.8% |
| Cc1ccc(OCC(=O)Nc2ccc(S(=O)(=O)Nc3ccccn3)cc2)cc1 | – | 42.9% |
| Cc1c(OC(C)C(=O)N[C@@H](Cc2ccccc2)C(=O)O)ccc2c3c(c(=O)oc12)CCCC3 (stereo partly specified) | – | 87.3% |
| Cc1ccc(C)c(C(=O)N2CCC(n3nccc3NC(=O)C3CC3)CC2)c1 | – | 28.5% |
| CC1CC(C)CN(S(=O)(=O)c2ccc(C(=O)NN3CCOCC3)cc2)C1 (stereo unspecified) | – | 3.68% |
| N#Cc1ccc(C(=O)OCC(=O)NC(=O)NC2CCCCC2)cc1 | – | 11.6% |

| Compound | Potency | activity change, negative = inhibition |
| --- | --- | --- |
| Cc1cccc(OP(=O)(Nc2c(C)n(C)n(-c3ccccc3)c2=O)Oc2cccc(C)c2)c1 | – | 16% |
| CCc1ccccc1NC(=O)NCCN1CCCCC1 | – | -5.82% |
| Cc1ncoc1C(=O)NCCC(c1ccccc1)c1ccccc1 | – | 12.9% |
| O=C(COc1ccccc1)Nc1nonc1NC(=O)COc1ccccc1 | – | -1.51% |
| CCn1cc(C(=O)N2CC(C)CC(C)C2)c(=O)c2cc(S(=O)(=O)N3CCCC3)ccc21 (stereo unspecified) | – | -6.11% |
| CC(C)c1ccc(S(=O)(=O)NC2CCCC2)cc1 | – | 53.9% |
| Cc1ccc(C(=O)OCC(=O)Nc2ccc(Cl)cn2)cc1S(=O)(=O)N1CCOCC1 | – | 3.68% |
| CCS(=O)(=O)NCCc1ccc(OC)c(OC)c1 | – | 7.66% |
| CC(=O)N(CC1CCCO1)C1(C(=O)NC2CCCC2)CCCCC1 (stereo unspecified) | 10.4 µM (active) | – |
| COc1ccc(N(CC(=O)NCCSCc2cccc(Cl)c2)S(C)(=O)=O)cc1 | – | 42.4% |
| Cc1cc(C)c2c(-n3cccc3)c(C(=O)NNS(=O)(=O)c3ccc(F)cc3)sc2n1 | – | 50.7% |
| O=c1[nH]c(N2CCN(Cc3ccc4c(c3)OCO4)CC2)nc2c1CCCC2 | 7.38 µM (active) | – |
| CCOc1ccc(C(CC(=O)O)NC(=O)COc2ccccc2)cc1 (stereo unspecified) | 10.4 µM (active) | – |
| CCCCn1c(N)c(N(CC(C)C)C(=O)c2cnc(C)cn2)c(=O)[nH]c1=O | – | 23.4% |
| Cc1ccc(CNC(=O)C2CCCN2S(=O)(=O)c2ccc3c(c2)C(C)(C)C(=O)N3C)cc1 (stereo unspecified) | 1.47 µM (active) | – |
| Cc1cccc(C)c1NC(=O)N1CC(C)OC(C)C1 (stereo unspecified) | – | 17.2% |
| CC(C)c1nc(SCC(=O)Nc2cccc(C(=O)O)c2)c2c3c(sc2n1)CCCC3 | – | 39.3% |
| COc1ccc(CNC(=O)COC(=O)c2c(C)nn(-c3ccccc3)c2C)cc1OC | – | 53.4% |
| O=C(Nc1cc(C(F)(F)F)ccc1Cl)c1cc(C2CC2)on1 | – | -29.2% |
| CC1=C(C(=O)OC(C)(C)C)C(c2ccc(Br)cc2)NC(=O)N1CCCC(=O)O (stereo unspecified) | – | 0.837% |
| CCC(CCC(C)C1CCC2C3CC=C4CC(O)CC[C@@]4(C)C3CC[C@@]12C)C(C)C (stereo partly specified) | – | 19% |
| CC(C)CNC(=O)C(=O)NCC(c1ccc2c(c1)OCO2)N1CCOCC1 (stereo unspecified) | – | 80.6% |

| Compound | Potency | activity change, negative = inhibition |
| --- | --- | --- |
| COc1ccc(-n2cnnc2SCC(=O)Nc2cccc(S(N)(=O)=O)c2)cc1 | – | -2.69% |
| CCOc1ccccc1N1CCN(C(=S)Nc2ccc(S(N)(=O)=O)cc2)CC1 | – | -29.4% |
| COc1cccc(NC(=O)CN(C)CC(=O)c2c(N)n(Cc3ccccc3)c(=O)n(C)c2=O)c1 | – | -24.5% |
| CCC1(c2ccccc2)NC(=O)N(CC(=O)c2ccc3c(c2)OCO3)C1=O (stereo unspecified) | – | 7.08% |
| Cc1ccc(S(=O)(=O)N2CCN(C(=O)c3ccc(-n4cncn4)c([N+](=O)[O-])c3)CC2)cc1 | – | -5.29% |
| Cc1cccc(OP(=O)(Oc2cccc(C)c2)OC(c2ccccc2)C(F)(F)F)c1 (stereo unspecified) | 13.1 µM (active) | – |
| Cc1nc(C)c(C(=O)N(c2ccc(C)c(C)c2)C(C(=O)NCc2ccco2)c2ccccc2)s1 (stereo unspecified) | 10.4 µM (active) | – |
| COc1cccc(C(=O)NNC(=O)c2ccccc2Br)c1 | – | 7.37% |
| COc1ccc(NC(=O)CCCN2C(=O)C(c3ccccc3)Oc3cccnc32)cc1 (stereo unspecified) | – | 100% |
| OCC[C@H]1C[C@H](O)[C@@H](O)[C@]2(Cc3ccccc3CO2)O1 | – | 85.6% |
| O=C(O)c1ccccc1CSc1nc2ccccc2s1 | – | 58.7% |
| Cc1c(C)c2ccc(OCC(=O)N3CCC(C(=O)O)CC3)c(C)c2oc1=O | – | 3.28% |
| COc1ccc(Nc2ccc([N+](=O)[O-])cn2)cn1 | – | 5.89% |
| Cc1cccc(NC(=O)c2ccc3ccccc3n2)n1 | – | 32% |
| CCCCOC(=O)Nc1sc2nc(C)cc(C)c2c1-n1cccc1 | – | 37.7% |
| CC(C)(C)N(Cc1ccccc1)C(=O)c1ccncc1 | – | -25.4% |
| CCCC(NC(=O)c1ccccc1)c1nc2ccccc2n1Cc1ccc(C(=O)OC)o1 (stereo unspecified) | 8.28 µM (active) | – |
| Cc1nc2ccccn2c(=O)c1NC(=O)c1cccs1 | – | 10.3% |
| COCCN1C(=O)N[C@@H](c2ccccc2)C(C(=O)OC)=C1C | – | -11.4% |
| COc1ccc(OCc2cc(C(=O)N3CCCC3)no2)c2ccccc12 | – | -11.2% |
| COc1ccc(-n2c(C)cc(C(=O)CN3C(=O)NC4(CCc5ccccc54)C3=O)c2C)cc1 (stereo unspecified) | 1.17 µM (active) | – |
| Cc1ccc(C)c(NS(=O)(=O)c2ccc(OCC(=O)NCc3cccnc3)cc2)c1 | – | 5.79% |

| Compound | Potency | activity change, negative = inhibition |
| --- | --- | --- |
| COc1cc(-c2cc(C(=O)OCC(=O)Nc3ccc4c(c3)OCO4)c3ccccc3n2)cc(OC)c1OC | – | 9.38% |
| CN(C)c1nc(Nc2ccc(Cl)c(Cl)c2)nc(N(C)C)n1 | – | -16.4% |
| CCOC(=O)CNC(=O)c1nn(-c2cccc(OC)c2)c(=O)c2ccccc12 | – | 60.4% |
| OCCC1CN(Cc2ccc3nsnc3c2)CCN1C1CCCCC1 (stereo unspecified) | 10.4 µM (active) | – |
| CCOCCCN(C)C1CCN(C(=O)c2oc3ccccc3c2NC(=O)COc2cccc(C)c2)CC1 | 13.1 µM (active) | – |
| COc1cc(/C(=C/c2ccccc2)c2ccccc2)c2c(c1)oc1ccccc12 | 13.1 µM (active) | – |
| CCOC(=O)c1cc(NC(=O)c2cccnc2)cc(C(=O)OCC)c1 | – | -1.24% |
| CC1CCCCN1C(=S)NCc1ccccc1 (stereo unspecified) | – | 15.1% |
| O=C(CN1CCCCC1)Nc1ccccc1C(=O)NC1CC1 | – | 11.1% |
| COCCCNC(=O)C1CC(=O)N(CCc2ccc(F)cc2)C1 (stereo unspecified) | – | 23.2% |
| COc1ccc(CNC(=O)C(C)n2nc(C)c3c(C)n(-c4ccccc4)nc3c2=O)c(OC)c1 (stereo unspecified) | 10.4 µM (active) | – |
| COc1ccc(C)cc1NC(=O)NCc1ccccn1 | – | 14.6% [at 5.75 µM] |
| CCCOc1ccc(NC(=O)C2OC3OC(C)(C)OC3C3OC(C)(C)OC23)cc1 (stereo unspecified) | 10.4 µM (active) | – |
| Cc1c(C)n2c(SCC(=O)N3CCCC3)nnc2[nH]c1=O | – | 13.1% |
| COc1ccc(NC2CCCN(C(=O)c3ccncc3)C2)cc1 (stereo unspecified) | – | 8.58% |
| CC1(C)CC(=O)C2=C(C1)Nc1cc(C(=O)c3ccccc3)ccc1NC2c1ccccn1 (stereo unspecified) | – | 24.6% |
| Brc1ccccc1/C=N/Nc1nc2ccccc2o1 | – | 136% |
| C[C@H](NC(=O)c1nc[nH]c1C(=O)NCC(=O)OC(C)(C)C)C(=O)OCc1ccccc1 | – | 63% |
